Results from the supplement of paper PMC3334620.
Over roughly 33,000 sequences, “E-score (-0.5 to 0.5)” has its median near -0.054; the highest 2% begin near 0.39. The sample as a whole holds a higher share of the highest values than the screen did.

These sequences were tested against Ylr278c (UniProt Q05854) (assay: PBM E-score (8-mer binding enrichment) (E-score (-0.5 to 0.5)); higher = stronger / more preferred TF binding). Conditions: protein concentration: 200 nM; construct: GST-DNA-binding domain.
Sequence of UniProt Q05854 (Q05854 whole entry, the tested form may be a part): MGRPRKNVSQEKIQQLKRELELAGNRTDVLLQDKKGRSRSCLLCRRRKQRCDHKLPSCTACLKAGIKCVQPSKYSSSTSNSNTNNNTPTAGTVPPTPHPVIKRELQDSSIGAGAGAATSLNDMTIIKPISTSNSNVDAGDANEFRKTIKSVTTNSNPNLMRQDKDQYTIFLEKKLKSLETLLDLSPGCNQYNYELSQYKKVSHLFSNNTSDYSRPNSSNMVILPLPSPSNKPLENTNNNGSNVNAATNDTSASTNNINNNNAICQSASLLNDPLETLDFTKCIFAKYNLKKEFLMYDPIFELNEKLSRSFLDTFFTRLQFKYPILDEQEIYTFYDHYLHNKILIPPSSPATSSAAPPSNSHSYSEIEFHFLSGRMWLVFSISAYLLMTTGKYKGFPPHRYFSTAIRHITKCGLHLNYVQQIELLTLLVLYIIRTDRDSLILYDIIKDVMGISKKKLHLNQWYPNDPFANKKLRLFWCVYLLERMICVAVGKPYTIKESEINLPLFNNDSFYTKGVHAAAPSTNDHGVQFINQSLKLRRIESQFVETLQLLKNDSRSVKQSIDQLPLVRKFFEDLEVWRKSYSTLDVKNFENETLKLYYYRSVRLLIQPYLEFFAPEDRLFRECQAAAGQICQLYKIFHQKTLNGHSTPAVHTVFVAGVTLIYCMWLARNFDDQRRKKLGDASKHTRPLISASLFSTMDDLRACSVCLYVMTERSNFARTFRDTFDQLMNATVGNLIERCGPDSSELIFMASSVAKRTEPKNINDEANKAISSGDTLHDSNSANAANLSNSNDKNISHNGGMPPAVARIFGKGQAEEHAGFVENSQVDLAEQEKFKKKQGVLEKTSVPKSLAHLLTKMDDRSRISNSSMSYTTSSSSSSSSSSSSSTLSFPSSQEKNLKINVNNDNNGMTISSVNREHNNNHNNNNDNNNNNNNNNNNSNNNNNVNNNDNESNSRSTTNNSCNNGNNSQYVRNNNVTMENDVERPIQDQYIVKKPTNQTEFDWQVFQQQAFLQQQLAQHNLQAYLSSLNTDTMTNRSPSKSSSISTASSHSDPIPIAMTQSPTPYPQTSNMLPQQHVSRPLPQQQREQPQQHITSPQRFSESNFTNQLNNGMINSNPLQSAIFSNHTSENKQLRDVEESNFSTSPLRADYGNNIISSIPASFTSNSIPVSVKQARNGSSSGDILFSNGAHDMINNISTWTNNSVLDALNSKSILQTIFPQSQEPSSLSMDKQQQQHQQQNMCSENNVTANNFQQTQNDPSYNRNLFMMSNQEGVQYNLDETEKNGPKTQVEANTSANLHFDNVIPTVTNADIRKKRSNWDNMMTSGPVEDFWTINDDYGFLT
Experimental: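 Universal 'all 10-mer' protein binding microarrays (Agilent AMADID 015681) probed with GST-tagged S. cerevisiae TFs (full-length or DBD) made by in vitro transcription/translation (PURExpress), about 100-200 nM. Bound TF was detected with fluorescent anti-GST. Each ungapped 8-mer (which stands for itself and its reverse complement) is scored by the PBM enrichment score (E-score), a modified Wilcoxon-Mann-Whitney statistic from -0.5 to +0.5, computed with the Universal PBM Analysis Suite. Scale: above 0.35 generally sequence-specific binding.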

Sequence	PBM E-score
CATTGGCA	-0.208
ACGCGGAC	0.342
CTGAGATC	-0.196
ATTCGCTC	0.0759
CTGAACCC	-0.0929
AAGGAGAA	-0.0157
TCTCTACA	-0.211
ATCCGTCC	0.18
AAACCAGC	0.0107
CACGCCGA	0.211
AAATCCGT	0.362
AAGCGCAA	0.0312
GAGTCGAC	0.00525
CGCCGGAC	0.447
ACATTGGT	-0.1
ACCCAAGT	-0.215
CGGAATCA	0.39
CTTTCGTA	-0.173
AATATCGG	0.395
ATCCGATC	0.37
CGGCCCCC	0.173
CTGGAGTC	-0.0908
CGGATTTC	0.448
ACCGGGCA	0.279
AAACTGCC	-0.0969
ACGGAGCT	0.395

Sequence	PBM E-score
CGCTCCGC	0.317
CTACGGAA	0.197
TCCCTCAA	-0.106
TCCCTTAA	-0.263
ACTCCAGG	0.00347
AGGAGTAC	-0.136
CGGTCAGA	0.0192
ACCAGTAA	0.00819
ACCTCAAT	-0.178
CCCAATAA	-0.0977
TCTAAAGA	-0.115
CATTCGGA	0.339
GCTCAGGA	-0.173
CCCCCGGG	0.296
CCGCCGCA	0.266
CTCTGTTC	-0.0823
ATTTAAGA	-0.154
CCCACCGC	0.225
GTTTCGCA	-0.0936
ACCGGATC	0.354
AGGCCGGA	0.419
CAATCCGC	0.197
ACTCCCAC	-0.035
AATCGGAG	0.466
AAAATGGT	0.184
AGGACAAC	-0.163

Sequence	PBM E-score
CCTCCGTA	0.37
ATGCCGAC	0.318
GCCGATAA	0.301
GGCTCCGA	0.393
AAAGCTAT	-0.0422
ACTGTCAG	-0.147
ACGGAGTA	0.452
ACCGGCAA	0.285
AACGGAGG	0.3
AATGCCGG	0.421
CCGGGGGA	0.378
CGGATATA	0.393
CCTCGGCA	0.25
CGTGGTAG	-0.0716
GATCCGAC	0.285
CTTCGGGC	0.0457
CGGGAGAC	0.302
ACCTCCTC	-0.0564
AGAAGGAT	-0.269
CCACTGAG	-0.208
CGGAGCGC	0.391
GTCCGATA	0.414
TCCGCTAA	0.267
CTCGGCGA	0.354
CTCCGAAG	0.479
CCCGGCAA	0.303

Sequence	PBM E-score
CCCAGTCC	-0.0128
CAACTGCC	-0.00091
ACCAGAGT	-0.219
GCGGATCC	0.271
TAATCGTA	-0.186
GTCAACAA	-0.23
GCGTCGAA	-0.0135
GGGTCGCA	0.139
AAAATCCG	0.451
ACCGGCGG	0.402
GGTTGATA	-0.0138
AATCTCCT	0.0721
CTCCTCAC	-0.185
ATCTGACG	-0.134
CCTCCGAA	0.441
TGGAATAA	-0.0106
ATTGGCCC	-0.211
AAGCGTTG	-0.256
ACCCTTCG	0.0769
ATCCGTAA	0.155
CGAAAGGC	0.0796
CGTCGCAG	-0.192
GTAGAAGA	-0.177
ACGTCTTA	-0.241
ATGGATGC	-0.0459
AGCCCGGG	0.328

Sequence	PBM E-score
CGGAAATA	0.451
TTCCGGAA	0.467
GGGCGAAC	0.0496
CATGGCAC	0.133
CGGGCGTA	0.178
AGCATTGC	-0.106
CGCTCCCG	0.115
GTCCGTGA	0.278
CCCGGAGG	0.439
AAGCGGAG	0.355
CGTGGCCC	-0.0746
ATCTCCCC	-0.00596
AGTCTTTG	-0.289
CTCCGTAC	0.358
CATTCAAG	-0.154
AGGAGGAA	-0.165
ACCCCGAT	0.426
AACCGGAA	0.391
AACTCCGC	0.49
AATCGGGC	0.0936
GCCAGAGC	-0.222
GGCTCCCA	-0.145
CCTCCAAA	-0.14
CCGGCCGA	0.415
GTGTCCGA	0.374
ACGGAAGA	0.169

Sequence	PBM E-score
GGTTCGTA	-0.0544
CCTTAGAG	-0.172
GCCGCGAA	0.233
CGATTCCC	0.226
CCTAAACG	-0.0312
CGCTTTCC	0.143
TCCCCCGA	0.263
CCACCGAA	-0.0526
CGGCGGCA	0.281
GTGCCTTA	-0.129
ATACGATA	-0.118
AACTCCCA	0.155
ACAGGCCG	0.156
CATCGGAC	0.424
ATCCCCCG	0.3
ATCGGCGG	0.42
CGGGGATA	0.349
GGGAATTA	0.143
TACGAGTA	-0.0577
GACCTAAC	0.0677
ATCTCCGG	0.493
AAGCTCCT	-0.0423
CCTAGTAA	0.00285
CCAACAAA	-0.142
AGAGATGC	-0.0846
CGTCTATC	0.0841

Sequence	PBM E-score
AGCCCGAC	0.152
AGCGGAAA	0.358
CGGGGGTA	0.334
CTCCGTGC	0.416
AAATTCCG	0.471
ATCGGAGC	0.458
ATTCGCTA	-0.0743
GACTAAAC	-0.0103
GGTTCGGA	0.42
ATTCCCGA	0.338
ATATCCGG	0.413
ATCCGGGG	0.414
GGTGCTAC	-0.0466
ATTTCGTA	-0.062
GATTATGA	-0.0204
CGGCCGGC	0.409
TAGGAGAA	-0.134
ATTCCGTG	0.361
CTACTTTC	-0.0554
CCCCGGAC	0.388
AAGATCTT	0.0756
CATGTTGA	-0.0612
GGCGGAAC	0.349
GGGACCGA	0.164
CGATTCCG	0.396
ACGCCCCG	0.229

Sequence	PBM E-score
CGTTAGAC	-0.0149
ACCTTCTA	-0.186
CAGGTCAG	-0.0413
AACCTCAT	-0.143
CCACATCC	0.0271
ATGTCTAC	-0.1
CTGATCTC	-0.0675
CGGAGGCC	0.42
TCTCCGAA	0.455
CTCTGATC	-0.271
AATCCGGA	0.466
ACCCGCCG	0.307
GACTTTAA	-0.0643
TAGCTAGA	-0.285
AGGAGTCC	0.13
GATAGTCA	-0.0752
AAATCGGT	0.148
CGTGAATA	-0.00311
CACCGAAA	0.184
TCCGAAAA	0.431
AATCCGAA	0.39
GTTTCTGA	0.0572
CCCGACAA	0.281
GCAGACGA	-0.119
CAAGTTAC	0.0544
ACCAAGAG	-0.29

Sequence	PBM E-score
CGTTCCGA	0.288
CCTTGAAC	-0.189
AATCGGGA	0.231
ACCTCCTA	-0.101
ATGGATCG	0.166
AAAACTCC	0.386
CACTGTAC	-0.378
AAAAGATC	-0.0655
AACCGGGC	0.0679
CAGGTTCC	0.0369
CCGGAAGG	0.387
AGGAGGTA	-0.0558
GGCGGACC	0.413
ATCCGGAT	0.452
AAGCATAT	-0.014
CCGCGGGA	0.393
ATCGGAGG	0.426
CGGAGAAA	0.477
AATCCGCC	0.319
GTGTACGA	-0.00044
ACCGATAA	0.269
CCCGAAAA	0.294
CGGAATAA	0.433
AAAATCGA	-0.177
GCCGGGAA	0.329
CAGCCACC	0.0671

Sequence	PBM E-score
ATCGCCAC	-0.0201
AGTCCGTC	0.381
AAGCTATG	-0.249
CGGAGTTC	0.494
AAGTCCAG	-0.0689
AGCCGTAT	-0.0908
AACTCCCT	-0.072
CCTTCTGC	-0.136
ATCCGTGA	0.244
TAACAACA	-0.124
GGTTAGAA	-0.15
AAAATTAT	0.214
CGACCGAA	0.148
CCGGTAAG	0.337
GGGAACAA	0.0828
GTAAGAAA	-0.0755
GCAACAGA	0.0725
AGTCCAAG	-0.236
CCCAACCG	-0.0967
ACTCCTGA	0.0258
ATGCTTCC	-0.0282
CCGGATCA	0.385
AGTCCGTA	0.328
AAATCCGA	0.449
ACCCGGCA	0.174
ACTAGTGG	-0.0388

Sequence	PBM E-score
AAGCCACG	-0.0652
ACTCCGCG	0.462
ACTCCTAG	-0.114
CGTATCCC	0.048
AGAAGGCC	0.0969
ATTGATCC	0.282
CCTCGGAC	0.374
TAGATAAA	-0.0204
AACACCGC	0.27
TCGCCAGA	-0.26
GGGACATA	0.0665
AAGTAGGA	-0.313
CTCCGTTC	0.394
GTGACGTA	-0.142
CTAGCGGC	0.0333
GCTCTCCC	-0.0961
CACGGAGG	0.394
CCGGAGAA	0.489
ACTCCGAA	0.484
CGTCCATC	0.145
TTCAGGAA	-0.0794
AAAGCCTA	-0.184
CCGCGCGG	0.433
CTTCCGTA	0.215
TCCGGCCA	0.409
CTGAGGGC	-0.251

Sequence	PBM E-score
CGGAGCTA	0.42
CGCCGCCG	0.362
CGACTGAC	-0.171
GCCCGGAC	0.406
CTTCTAGA	-0.215
GAGTGACA	-0.00079
ATCCCCTG	-0.16
CAGGGCCG	0.181
ACGCATGC	-0.0181
GGGAGCCA	-0.264
AGTCGGAG	0.41
CGTCCGTC	0.208
AGCGTGGC	-0.0918
AAAGCCGT	0.137
AACGGAAC	0.322
CACACCCA	-0.107
AGCCGGAG	0.455
AAACCTCC	0.147
AAATGGTT	-0.0331
ACTGAGGC	0.105
CGGACTCC	0.423
ATAGTGGC	-0.179
AACTCCAA	-0.00212
GACCGGAC	0.383
ATCTCCAG	-0.0917
GAAACCTC	0.0208

Sequence	PBM E-score
CAGGAGAG	-0.205
TCCCCGAA	0.357
AATATCCG	0.423
AATCGGCC	0.24
ATCACTGC	-0.0314
GGACGGAC	0.359
ACTCCCAT	-0.16
AACCCCGA	0.431
ACTCCGTC	0.459
CTGAGTGC	-0.133
CAGCTCCG	0.426
CTCCGAGC	0.439
ACTAGAAG	-0.121
CGACCGGC	0.248
AATATGCC	-0.0168
GCCGGCGC	0.396
GGCCCGTA	0.173
ATCTCCCG	0.301
CAGCGGAC	0.257
AGGCCTTC	-0.221
ATCTCCAA	-0.0722
CCGGACTC	0.43
AAATTCCC	0.254
CCGGGAAG	0.334
ACGGCCGG	0.33
ACCTAGCT	-0.1

Sequence	PBM E-score
ACGGGGGA	0.0207
ATAGGACA	-0.311
GGTTGGCA	-0.173
CATCGGAA	0.396
ATTGCATC	-0.105
ACGGAGAA	0.434
ACTGTTCA	-0.122
GACGGAGC	0.378
CTGGTTGC	0.123
ATGTCCTG	-0.0169
AGGACAAA	-0.0109
TCACTCCA	-0.0238
AACCCGGA	0.435
TCGATGAA	-0.11
TCCTCCAA	-0.245
CTTCATGC	-0.0885
CCCGAAGA	0.156
